From PubChem BioAssay (NCATS)
Inconclusive results are not listed. Active and inactive are the calls of the source. Unless noted, calls come from the whole dose curve; as a rule, active = well fitted curve in the direction sought with a large enough effect; inconclusive = small, poorly fitted or top-dose-only effect, or another doubt; inactive = no such curve, though single readings can be large; an effect the other way counts as inactive or inconclusive.

Key:
[1] = qHTS assay for measurement of the activity of small molecule inhibitors on Zika virus induced Caspase-3 activity in human iPSC derived neural progenitor cells (hNPCs) (AID 1224857); note: nearly all actives have a fitted effect of over 65% in size
Outline: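 Percent inhibition of virus-induced caspase-3/7 luminescence (Caspase-Glo), scaled between uninfected cells and Zika-infected cells. hNPCs received compound 1 hr before ZIKV at 2 FFU/cell, with 6 hours infection at 37 C.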

[2] = qHTS assay for measurement of the activity of small molecule inhibitors on Zika virus induced Caspase-3 activity in human astrocytoma cells (AID 1224859)
Outline: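 Luminescent caspase-3/7 read-out (30 min reagent, room temperature) in human SNB-19 cells infected 6 h with ZIKV (2 FFU/cell) after 1 h compound pre-incubation; Data were normalised to uninfected and infected wells.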

[3] = qHTS assay to identify small molecule inhibitors of chordoma cells - UCH-2 (AID 1259356); note: series mostly up to about 46 µM
[4] = P-glycoprotein substrates identified in KB-8-5-11 adenocarcinoma cell line, qHTS therapeutic library screen (AID 1346987); note: series mostly up to about 44 µM; nearly all actives have a fitted effect of over 65% in size
Outline: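 KB-8-5-11: colchicine-selected sub-line of KB-3-1 over-expressing P-gp; assay medium lacked colchicine. 72 h drug exposure at 37 degree C, CellTiter-Glo.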

[5] = NS1 protein of Zika virus - qHTS assay to identify small molecule inhibitors in human HEK 293 cells (AID 1347053); note: series mostly up to about 46 µM; nearly all actives have a fitted effect of over 55% in size
Outline: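 Following 20 h seeding, HEK 293 cells took compound, then 1 h later ZIKV MR766 (MOI = 0.5). Incubation ran 24 h at 37 C before TR-FRET detection of NS1; a drop in signal indicates inhibition.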

[6] = Natriuretic polypeptide receptor (hNpr1) antagonism - Pilot counterscreen GloSensor control cell line (AID 1347045; calls by dose curve; note: series mostly up to about 38 µM)
Outline: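 HEK293 cells carrying the GloSensor cGMP sensor (GIP/pGS-40F) were loaded with 2% GloSensor reagent for 2 h, exposed to compounds for 30 min, and then stimulated with 50 uM sodium nitroprusside for 20 min at room temperature.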

[7] = target: Atrial natriuretic peptide receptor 1 (Homo sapiens) (UniProt P16066); assay: Natriuretic polypeptide receptor (hNpr1) antagonism - Pilot screen (AID 1347049; calls by dose curve;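 note: agonist-evoked cGMP luminescence read 20 min after hNppA addition; series mostly up to about 58 µM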)
Outline: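 Readout is cGMP-driven firefly luciferase luminescence in HEK293 cells carrying hNpr1 and a PDE5-domain GloSensor, read before and 20 min after 0.1 nM hNppA stimulation. Cells had 2% substrate reagent for 2 h and test compound for 30 min.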

[8] = target: Atrial natriuretic peptide receptor 2 (Homo sapiens) (UniProt P20594); assay: Natriuretic polypeptide receptor (hNpr2) antagonism - Pilot subtype selectivity assay (AID 1347050; calls by dose curve)
Outline: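 Pilot selectivity screen against hNpr2: HEK293 cGMP-sensor cells are treated with LOPAC1280 compounds, then with hNppC peptide at 1 nM final. The cGMP-driven luminescence change over 20 min at room temperature is the read-out.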

[9] = target: Tyrosine-protein phosphatase non-receptor type substrate 1 (Homo sapiens) + Leukocyte surface antigen CD47 (Homo sapiens) (UniProt P78324+Q08722); assay: CD47-SIRPalpha protein protein interaction - LANCE assay qHTS validation (AID 1347057; active = well fitted curve in the direction sought with a large enough effect in the signal ratio, with a control signal flat, not every such curve was filed as active; the % refers to the signal ratio; note: series mostly up to about 38 µM)
Outline: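 First, His-tagged CD47 and Eu-labelled anti-His antibody met the compound for 30 min; next, site-specifically biotinylated SIRPalpha was added for 30 min; finally streptavidin-APC was added before reading the TR-FRET ratio.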

Measured: Potency

Chain of Tyrosine-protein phosphatase non-receptor type substrate 1 (Homo sapiens) + Leukocyte surface antigen CD47 (Homo sapiens) (P78324 whole entry, looked up): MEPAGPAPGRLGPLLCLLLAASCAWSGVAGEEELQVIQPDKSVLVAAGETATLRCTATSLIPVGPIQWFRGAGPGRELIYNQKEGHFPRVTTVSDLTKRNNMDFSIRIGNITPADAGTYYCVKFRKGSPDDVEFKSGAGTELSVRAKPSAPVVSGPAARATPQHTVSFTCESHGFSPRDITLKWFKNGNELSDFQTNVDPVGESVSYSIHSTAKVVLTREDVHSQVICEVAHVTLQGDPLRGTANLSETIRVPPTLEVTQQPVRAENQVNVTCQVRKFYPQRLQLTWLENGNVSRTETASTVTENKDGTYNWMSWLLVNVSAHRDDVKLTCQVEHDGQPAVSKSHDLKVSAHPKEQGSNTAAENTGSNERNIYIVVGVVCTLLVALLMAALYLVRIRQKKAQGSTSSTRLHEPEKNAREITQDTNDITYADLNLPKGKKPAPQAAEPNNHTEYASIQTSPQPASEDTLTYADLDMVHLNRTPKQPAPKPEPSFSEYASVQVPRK
Chain of Tyrosine-protein phosphatase non-receptor type substrate 1 (Homo sapiens) + Leukocyte surface antigen CD47 (Homo sapiens) (Q08722 whole entry, looked up): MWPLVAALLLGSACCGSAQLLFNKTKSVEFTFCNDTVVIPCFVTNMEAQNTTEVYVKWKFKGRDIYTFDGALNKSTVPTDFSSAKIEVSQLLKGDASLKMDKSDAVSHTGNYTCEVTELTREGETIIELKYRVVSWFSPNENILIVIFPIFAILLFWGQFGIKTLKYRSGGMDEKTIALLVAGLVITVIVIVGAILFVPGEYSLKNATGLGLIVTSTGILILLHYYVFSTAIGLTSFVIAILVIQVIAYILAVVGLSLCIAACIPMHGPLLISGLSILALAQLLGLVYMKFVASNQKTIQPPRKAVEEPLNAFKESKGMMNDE
Chain of Atrial natriuretic peptide receptor 1 (Homo sapiens) (P16066 whole entry, looked up): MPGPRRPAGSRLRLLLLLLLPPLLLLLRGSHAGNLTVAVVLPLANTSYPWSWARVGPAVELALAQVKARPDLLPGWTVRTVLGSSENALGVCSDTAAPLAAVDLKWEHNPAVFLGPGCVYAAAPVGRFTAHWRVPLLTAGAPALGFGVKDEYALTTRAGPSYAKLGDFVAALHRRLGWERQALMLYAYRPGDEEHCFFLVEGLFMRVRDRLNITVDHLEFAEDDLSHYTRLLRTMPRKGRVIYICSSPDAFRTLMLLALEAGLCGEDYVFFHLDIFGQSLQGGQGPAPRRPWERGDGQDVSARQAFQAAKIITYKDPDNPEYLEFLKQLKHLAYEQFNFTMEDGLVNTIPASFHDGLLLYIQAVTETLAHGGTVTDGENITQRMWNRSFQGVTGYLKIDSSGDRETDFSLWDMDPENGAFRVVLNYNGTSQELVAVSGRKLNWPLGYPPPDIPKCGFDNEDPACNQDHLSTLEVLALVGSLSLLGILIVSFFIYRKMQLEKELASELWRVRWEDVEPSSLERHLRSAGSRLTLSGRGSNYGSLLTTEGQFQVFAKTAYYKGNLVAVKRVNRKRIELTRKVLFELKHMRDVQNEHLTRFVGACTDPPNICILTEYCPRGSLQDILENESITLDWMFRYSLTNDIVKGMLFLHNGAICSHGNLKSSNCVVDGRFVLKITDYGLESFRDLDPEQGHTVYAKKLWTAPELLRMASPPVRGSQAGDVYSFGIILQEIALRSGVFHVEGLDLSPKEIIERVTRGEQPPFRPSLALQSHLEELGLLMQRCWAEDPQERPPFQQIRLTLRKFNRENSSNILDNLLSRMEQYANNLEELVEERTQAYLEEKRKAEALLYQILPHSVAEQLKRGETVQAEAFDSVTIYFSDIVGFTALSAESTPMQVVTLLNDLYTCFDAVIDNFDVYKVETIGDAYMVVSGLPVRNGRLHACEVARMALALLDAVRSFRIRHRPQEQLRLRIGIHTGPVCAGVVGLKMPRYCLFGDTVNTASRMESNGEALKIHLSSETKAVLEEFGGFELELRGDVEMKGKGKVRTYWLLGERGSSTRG
Chain of Atrial natriuretic peptide receptor 2 (Homo sapiens) (P20594 whole entry, looked up): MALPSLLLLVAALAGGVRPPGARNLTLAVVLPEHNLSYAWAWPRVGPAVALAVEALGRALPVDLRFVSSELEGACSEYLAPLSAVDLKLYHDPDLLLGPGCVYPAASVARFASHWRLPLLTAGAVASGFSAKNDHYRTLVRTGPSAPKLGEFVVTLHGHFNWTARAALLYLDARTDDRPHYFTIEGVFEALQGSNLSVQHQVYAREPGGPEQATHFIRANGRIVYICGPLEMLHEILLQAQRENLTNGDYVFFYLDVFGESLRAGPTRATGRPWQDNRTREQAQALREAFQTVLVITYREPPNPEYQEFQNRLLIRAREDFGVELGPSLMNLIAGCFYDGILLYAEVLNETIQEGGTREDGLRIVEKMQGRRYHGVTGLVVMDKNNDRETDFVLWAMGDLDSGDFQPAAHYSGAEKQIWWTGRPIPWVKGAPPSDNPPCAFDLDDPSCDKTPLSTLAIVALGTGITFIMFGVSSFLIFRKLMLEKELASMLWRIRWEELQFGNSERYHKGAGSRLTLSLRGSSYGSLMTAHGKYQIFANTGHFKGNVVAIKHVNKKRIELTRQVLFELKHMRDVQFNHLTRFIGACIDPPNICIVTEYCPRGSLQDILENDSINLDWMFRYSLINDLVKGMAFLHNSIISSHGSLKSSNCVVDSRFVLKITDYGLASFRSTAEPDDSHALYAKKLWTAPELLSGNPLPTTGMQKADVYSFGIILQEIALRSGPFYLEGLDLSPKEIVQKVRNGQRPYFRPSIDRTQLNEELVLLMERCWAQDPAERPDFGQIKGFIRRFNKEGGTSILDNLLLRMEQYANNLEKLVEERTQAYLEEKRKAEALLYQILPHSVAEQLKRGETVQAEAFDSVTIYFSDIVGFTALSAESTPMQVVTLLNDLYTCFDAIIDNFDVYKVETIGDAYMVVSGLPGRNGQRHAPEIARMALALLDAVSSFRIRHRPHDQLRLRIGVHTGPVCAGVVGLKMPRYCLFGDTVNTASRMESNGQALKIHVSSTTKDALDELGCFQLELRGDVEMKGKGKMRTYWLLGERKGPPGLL

CC1(C)O[C@@H]2C[C@H]3[C@@H]4C[C@H](F)C5=CC(=O)C=C[C@]5(C)[C@H]4[C@@H](O)C[C@]3(C)[C@]2(C(=O)CO)O1
inactive: [1] | [2] | [3] | [4] | [5]

Cc1cc(O)c(C(C)C)cc1Cl
inactive: [1] | [2] | [3] | [4] | [5]

C[C@]12C=CC(=O)C=C1[C@@H](F)C[C@@H]1[C@@H]2[C@@H](O)C[C@@]2(C)[C@H]1CC[C@]2(O)C(=O)CO
inactive: [1] | [2] | [3] | [4] | [5]

CCOc1ccc(NC(=O)CC(C)O)cc1 (stereo unspecified)
inactive: [1] | [2] | [3] | [4] | [5]

CC(C)(C(=O)c1cccnc1)c1cccnc1
inactive: [1] | [2] | [3] | [4] | [5]

C=CCc1ccc(O)c(OC)c1
inactive: [1] | [2] | [3] | [4] | [5]

C[C@]12CCC(=O)C=C1CC[C@H]1[C@@H]3CC[C@](O)(C(=O)CO)[C@@]3(C)C[C@H](O)[C@@]12F
inactive: [1] | [2] | [3] | [4] | [5]

C[C@H]1C[C@H]2[C@@H]3CCC4=CC(=O)C=C[C@]4(C)[C@@]3(Cl)[C@@H](O)C[C@]2(C)[C@@]1(O)C(=O)CO
inactive: [1] | [2] | [3] | [4] | [5]

CCCCCCCCCCCCCCCC[N+](C)(C)CCN(Cc1ccc(OC)cc1)c1ncccn1
inactive: [1] | [2] | [3] | [4]

CCCC1O[C@@H]2C[C@H]3[C@@H]4CCC5=CC(=O)C=C[C@]5(C)[C@H]4[C@@H](O)C[C@]3(C)[C@]2(C(=O)CO)O1 (stereo partly specified)
inactive: [1] | [2] | [3] | [4] | [6] | [7] | [8] | [5] | [9]

CC(=O)Oc1ccc(C(c2ccc(OC(C)=O)cc2)c2ccccn2)cc1
inactive: [1] | [2] | [3] | [4] | [5]

CCOc1ccc2nc3cc(N)ccc3c(N)c2c1
inactive: [1] | [2] | [3] | [4] | [5]

C[C@H](O)C(=O)Nc1c(I)c(C(=O)NC(CO)CO)c(I)c(C(=O)NC(CO)CO)c1I
inactive: [1] | [2] | [3] | [4] | [5]

CCOC(=O)OC(C)OC1=C(C(=O)Nc2ccccn2)N(C)S(=O)(=O)c2ccccc21 (stereo unspecified)
inactive: [1] | [2] | [3] | [4] | [5]

COc1cc(/C=C/C(=O)O[C@H]2CC[C@]34C[C@]35CC[C@]3(C)[C@@H]([C@H](C)CCC=C(C)C)CC[C@@]3(C)[C@@H]5CC[C@H]4C2(C)C)ccc1O
inactive: [1] | [2] | [3] | [4] | [5]

Oc1ccc(O)cc1
inactive: [1] | [2] | [3] | [4] | [7] | [8] | [5] | [9]

O=c1ccc2ccccc2o1
inactive: [1] | [2] | [3] | [4] | [5]

CC(O)C(=O)O (stereo unspecified)
inactive: [1] | [2] | [3] | [4] | [5]

O=C(O)CNC(=O)c1ccccc1
inactive: [1] | [2] | [3] | [4] | [5]

Cc1ccc(C(=O)C(C)CN2CCCCC2)cc1 (stereo unspecified)
inactive: [1] | [2] | [3] | [4] | [5]

CN(C)CCOc1ccccc1Cc1ccccc1
inactive: [1] | [2] | [3] | [4] | [5]

OCc1ccccc1O
inactive: [1] | [2] | [3] | [4] | [5]
